Compound activity: PubChem BioAssay, several laboratories
Only some compounds are listed: those with a hit (about 2.1% of all), similar ones and a draw of the others.
SUMO Mot1 rescue = yeast Mot1-301 growth rescue at high temperature, primary screen, SUMOylation pathway inhibitor project, S. cerevisiae, ATP luminescence, 38.5C; S. cerevisiae Mot1-301 growth rescue; percent above DMSO median, 100 means doubled; growth rescue, % at 18.8 µM; 1% of 320,000 active; AID 2716, 2010;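 active = every valid replicate shows activation above 250% relative to neutral control wells; inactive = the rest, any valid replicate at or below 250%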;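 also: OY570 slx delta 5 strain wells were the positive control but not used for scaling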
LANA-H2B inh = blockers of LANA interaction with H2A/H2B – biochemical, FP readout, HTS, primary screen | inhibition, % (concentration not given with the values) | 0.6% of 320,000 active | AID 2629, 2010 | Protein LANA1 (Human herpesvirus 8 type P (isolate GK18)), Q9QR71 | cell-free LANA-H2A/H2B peptide, fluorescence polarization; in the data active = inhibition mostly above about 10%, no sharp cut-off; inactive = mostly below about 6.7%
HDAC3 inhib = HDAC3 deacetylase inhibitors, primary screen, biochemical, fluorescence, cell-free homogeneous. 0.15% of 320,000 active. Histone deacetylase 3 (Homo sapiens), O15379. recombinant HDAC3, fluorogenic peptide/trypsin coupled. inhibition, % at 8.3 µM; in the data active = inhibition above about 26%, passing the limit was not always enough
IDE inh = human IDE inhibitors in live cells, primary screen, fluorescence polarization, HEK cells, FAbetaB substrate; AID 434962, 2010; inhibition, % at 5.59 µM; FAbetaB cleavage; Insulin-degrading enzyme (Homo sapiens), P14735; 0.41% of 320,000 active;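 active = percent inhibition above the average of all tested compounds plus 3 SD, set per screening campaign, cut at about 16% in these data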;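 also: IDE supplied by intact live HEK cells; FP after avidin binding of uncleaved biotin substrate so inhibition keeps polarization high; 0% = DMSO wells and 100% = 60 µM reference IDE inhibitor Ii1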
Target sequence (P14735 whole entry, looked up): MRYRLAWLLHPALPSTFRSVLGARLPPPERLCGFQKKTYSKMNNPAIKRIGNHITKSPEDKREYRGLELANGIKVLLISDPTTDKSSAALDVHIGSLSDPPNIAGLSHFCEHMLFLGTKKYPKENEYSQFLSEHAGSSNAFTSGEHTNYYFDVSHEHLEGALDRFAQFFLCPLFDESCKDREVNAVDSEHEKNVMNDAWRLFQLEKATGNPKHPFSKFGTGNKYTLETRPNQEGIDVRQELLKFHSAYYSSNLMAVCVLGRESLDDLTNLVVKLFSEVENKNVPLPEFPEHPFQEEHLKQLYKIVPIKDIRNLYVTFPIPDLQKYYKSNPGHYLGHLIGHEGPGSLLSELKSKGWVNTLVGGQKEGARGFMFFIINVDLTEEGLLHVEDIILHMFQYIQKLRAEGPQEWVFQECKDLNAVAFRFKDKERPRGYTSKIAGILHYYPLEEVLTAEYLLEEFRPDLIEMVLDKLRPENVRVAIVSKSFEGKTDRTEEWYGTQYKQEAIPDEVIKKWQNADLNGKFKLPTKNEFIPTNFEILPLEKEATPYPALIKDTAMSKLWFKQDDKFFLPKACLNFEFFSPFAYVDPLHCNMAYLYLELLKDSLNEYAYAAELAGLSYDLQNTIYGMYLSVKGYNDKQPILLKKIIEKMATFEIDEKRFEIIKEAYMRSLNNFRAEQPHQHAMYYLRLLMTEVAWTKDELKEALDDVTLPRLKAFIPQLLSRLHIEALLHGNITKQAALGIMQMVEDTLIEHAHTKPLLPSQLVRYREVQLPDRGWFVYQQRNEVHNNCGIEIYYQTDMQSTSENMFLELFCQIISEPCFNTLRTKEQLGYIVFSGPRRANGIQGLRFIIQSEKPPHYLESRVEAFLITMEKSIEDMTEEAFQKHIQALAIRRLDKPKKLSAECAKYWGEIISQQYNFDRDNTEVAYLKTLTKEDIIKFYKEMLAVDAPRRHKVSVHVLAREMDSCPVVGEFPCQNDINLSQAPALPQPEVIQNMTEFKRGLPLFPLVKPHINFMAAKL
IDE cell activ = human IDE activators in live cells, primary screen, fluorescence polarization, HEK cells, FAbeta-B substrate; 0.073% of 340,000 active; FAbeta-B cleavage; 0% vehicle, 100% cell-free pure enzyme wells; Insulin-degrading enzyme (Homo sapiens), P14735; activation, % at 5.96 µM;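 active = activation above the mean of all tested compounds plus 3 SD, set per screening campaign, cut at about 17% in these data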
* = called active by the depositor.

`CCCC(=O)Nc1nnc(/C=C/c2ccc(OC)cc2)s1` gave SUMO Mot1 rescue 3.1, LANA-H2B inh 1.7, HDAC3 inhib 3.0, IDE inh -2.2 and IDE cell activ 4.6.
CC(C)C[C@H]1CN=C(Nc2ccccc2)N1CCCC1CCCC1 was read as SUMO Mot1 rescue -14.8, LANA-H2B inh 2.3, HDAC3 inhib 11.6, IDE inh -0.1 and IDE cell activ 7.1.
CCOC(=O)C1=C(C)NC(=O)NC1c1ccc(-c2ccc(F)cc2)o1 (stereo not given) was read as SUMO Mot1 rescue -11.8, LANA-H2B inh -1.0, HDAC3 inhib 15.8, IDE inh 1.0 and IDE cell activ -1.7.
CCN(CC(=O)Nc1c(F)cccc1F)C(=O)c1ccc(C2SCCS2)cc1 was read as LANA-H2B inh -3.4, HDAC3 inhib 62.3*, IDE inh 1.7 and IDE cell activ 12.4.
`COc1ccccc1N1CCN(C2CC(=O)N(c3ccccc3)C2=O)CC1` (stereo not given) gave SUMO Mot1 rescue 131.1, LANA-H2B inh -3.1, HDAC3 inhib -3.4, IDE inh 5.1 and IDE cell activ -0.6.
`CC1=NN(c2ccccc2)C(=O)/C1=C\c1ccc(Oc2ccc([N+](=O)[O-])cc2[N+](=O)[O-])cc1` gave SUMO Mot1 rescue -6.3, LANA-H2B inh 21.9*, HDAC3 inhib 0.9, IDE inh -0.4 and IDE cell activ 1.5.
CCOC(=O)N1CCC(NC(=O)c2oc3c(C)c(C)ccc3c2C)CC1 was read as SUMO Mot1 rescue 0.2, LANA-H2B inh -6.7, HDAC3 inhib -0.6, IDE inh -6.2 and IDE cell activ 1.1.
Fc1ccc(-c2cc(C(F)(F)C(F)F)[nH]n2)cc1 was read as SUMO Mot1 rescue 11.2, LANA-H2B inh -4.3, HDAC3 inhib 3.8 and IDE inh 0.0.
Screening COc1ccc(Cl)cc1NC(=S)N1CCN(C(=O)c2ccco2)CC1 returned SUMO Mot1 rescue 357.0*, LANA-H2B inh -3.3, HDAC3 inhib -4.6, IDE inh -0.2 and IDE cell activ 2.0.
For COC(=O)c1cccc(NC(=O)c2ccccc2)c1 the results were SUMO Mot1 rescue -5.4, LANA-H2B inh -2.8, HDAC3 inhib 2.0, IDE inh 5.7 and IDE cell activ 0.8.
For COCCNC(=O)NC(=O)CN1CCCc2ccccc21 the results were SUMO Mot1 rescue -4.2, LANA-H2B inh 15.8*, HDAC3 inhib 2.7, IDE inh 2.3 and IDE cell activ 2.0.
For CC(C)Cc1ccc(CN2CCCC(NC(=O)c3cccc(-n4cnnc4)c3)C2)cc1 (stereo not given) the results were SUMO Mot1 rescue 1.5, LANA-H2B inh 52.6*, HDAC3 inhib 0.6, IDE inh 6.7 and IDE cell activ -5.2.
CC(C)C[C@H](NC(=O)c1[nH]cnc1C(=O)Nc1ccc(CNC(=O)OC(C)(C)C)cc1)C(=O)OC(C)(C)C was read as SUMO Mot1 rescue -19.8, LANA-H2B inh 1.5, HDAC3 inhib 51.7*, IDE inh 0.5 and IDE cell activ 8.9.
For COc1ccccc1C(C(=O)NCc1ccccc1)N(C(=O)c1csnn1)C1CC1 (stereo not given) the results were SUMO Mot1 rescue -19.5, LANA-H2B inh 1.1, HDAC3 inhib 0.4, IDE inh 1.7 and IDE cell activ 2.5.
CCOc1ccc2nc(N3CCC(C(=O)NC4CCCCC4)CC3)sc2c1 was read as SUMO Mot1 rescue 344.3*, LANA-H2B inh 1.2, HDAC3 inhib -2.5, IDE inh 4.9 and IDE cell activ -0.7.
For COc1ccc(C(Cl)=C(c2ccc(OC)cc2)c2ccc(OC)cc2)cc1 the results were SUMO Mot1 rescue -16.4, LANA-H2B inh 38.6*, HDAC3 inhib 11.7, IDE inh -1.5 and IDE cell activ 1.2.
Screening COc1ccc2c3c(cccc13)C(=O)CC2 returned SUMO Mot1 rescue -37.9, LANA-H2B inh active, HDAC3 inhib 2.3 and IDE cell activ 42.5*.
Screening CCCOc1cc(N(CC)CC)ccc1/C=C(/C#N)c1nc2ccc(C)cc2[nH]1 returned SUMO Mot1 rescue 1.9, LANA-H2B inh 0.1, HDAC3 inhib 1.5, IDE inh 105.0* and IDE cell activ -101.9.
Screening CC1(C)C(C(=O)OCC(Cl)(Cl)Cl)N2C(=O)C(NC(=O)Cc3ccccc3)C2S1=O (stereo not given) returned SUMO Mot1 rescue -2.5, LANA-H2B inh 0.3, HDAC3 inhib -5.6, IDE inh 1.6 and IDE cell activ -3.0.
`COCCn1c(C)cc(C(=O)COC(=O)/C=C/c2c(C)nn(C3CCS(=O)(=O)C3)c2Cl)c1C` (stereo not given) gave SUMO Mot1 rescue 7.7, LANA-H2B inh 9.2, HDAC3 inhib 0.1, IDE inh 3.9 and IDE cell activ 4.3.
Screening Cc1ccnc(NC(c2ccccc2)c2ccc3cccnc3c2O)c1 (stereo not given) returned IDE cell activ -1.5.
Screening Cc1cc(C)c(S(=O)(=O)Nc2ncn[nH]2)c(C)c1 returned SUMO Mot1 rescue -5.2, LANA-H2B inh -1.3, HDAC3 inhib 1.8 and IDE cell activ 0.1.
`Cc1sc2c3ccsc3ccc2[n+]1C` gave SUMO Mot1 rescue -17.7, LANA-H2B inh 1.2, HDAC3 inhib 13.4, IDE inh 9.3 and IDE cell activ -16.3.
Screening CCOC(=O)C1=C(C)NC(=O)NC1c1ccc(-c2ccc(Cl)cc2)o1 (stereo not given) returned SUMO Mot1 rescue -9.0, LANA-H2B inh -3.5, HDAC3 inhib 50.5*, IDE inh 12.8 and IDE cell activ -4.8.
Screening N#CC1(NC(=O)COC(=O)c2ncc(Cl)c(Cl)c2Cl)CCCCC1 returned SUMO Mot1 rescue -4.0, LANA-H2B inh -7.8, HDAC3 inhib -1.9, IDE inh -3.5 and IDE cell activ 4.9.
For CCON1C(=O)C2(CCCCC2)C(=O)C12C=CCCC2 (stereo not given) the results were IDE cell activ -0.7.
`Cc1cc(C(=O)N2CCCC(C(=O)c3cccc(C(F)(F)F)c3)C2)n[nH]1` (stereo not given) gave SUMO Mot1 rescue -15.6, LANA-H2B inh 7.9, HDAC3 inhib 0.0, IDE inh 2.8 and IDE cell activ 2.8.
For O=C(Cn1c(=O)c2sccc2n(Cc2cccc([N+](=O)[O-])c2)c1=O)NCCc1ccccc1 the results were SUMO Mot1 rescue 883.7*, LANA-H2B inh -2.3, HDAC3 inhib -3.0, IDE inh -4.8 and IDE cell activ 5.9.
For CCN(c1ccccc1)S(=O)(=O)c1ccc(OC)c(NC(=O)CN(C)C)c1 the results were SUMO Mot1 rescue -14.6, LANA-H2B inh 94.0*, HDAC3 inhib -2.3, IDE inh -0.8 and IDE cell activ 6.2.
